# Assay results taken from PubChem BioAssay.
# The source made the active and inactive calls.
# Experiments:
# [1] = test system: PRMT1 (protein arginine N-methyltransferase 1); experiment: small molecules binding arginine methyltransferase PRMT1 – biochemical, small-molecule microarray, 635 nm fluorescence, primary screen (AID 1088); conditions: higher = more signal;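 further: binding of Prmt1 protein to compounds spotted on small-molecule microarray slides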
# [2] = growth effects on S. cerevisiae YJM789 – YJM789 clinical isolate, OD600, 24 h, basal, primary screen (AID 1089); conditions: higher = more signal, called active from +8 up or from −8 down;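 further: growth of clinical yeast isolate S. cerevisiae YJM 789 seeded 1000 cells per well; test concentration not given here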
# [3] = S. pombe growth modifiers, basal conditions – strain 972, OD600, 24 h, no modulator, primary screen (AID 1090);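 further: basal condition with compound alone and no growth modifier present; test concentration not given here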; conditions: S. pombe 972 growth, higher = more signal, called active from +8 up or from −8 down
# [4] = budding yeast growth modifiers under rapamycin – strain BY4716, OD600, 96 h, primary screen (AID 1091); further: test concentration not given here; conditions: S. cerevisiae BY4716 + rapamycin, higher = more signal, called active from +8 up or from −8 down
# [5] = target: Torsin-1A-interacting protein 2 (Homo sapiens) (UniProt Q8NFQ8); experiment: small molecules binding lysate-expressed LULL1 – cell lysate, human LULL1 lysate, 635/667 nm fluorescence, primary screen (AID 1092); conditions: small-molecule microarray, hLULL1 lysate binding, 635 nm fluorescence; higher = more signal;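 further: probe is lysate of COS7 cells overexpressing human LULL1; score merges per-feature 667 nm fluorescence with signal-to-noise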
# Sequence of Torsin-1A-interacting protein 2 (Homo sapiens) (Q8NFQ8 whole entry, looked up): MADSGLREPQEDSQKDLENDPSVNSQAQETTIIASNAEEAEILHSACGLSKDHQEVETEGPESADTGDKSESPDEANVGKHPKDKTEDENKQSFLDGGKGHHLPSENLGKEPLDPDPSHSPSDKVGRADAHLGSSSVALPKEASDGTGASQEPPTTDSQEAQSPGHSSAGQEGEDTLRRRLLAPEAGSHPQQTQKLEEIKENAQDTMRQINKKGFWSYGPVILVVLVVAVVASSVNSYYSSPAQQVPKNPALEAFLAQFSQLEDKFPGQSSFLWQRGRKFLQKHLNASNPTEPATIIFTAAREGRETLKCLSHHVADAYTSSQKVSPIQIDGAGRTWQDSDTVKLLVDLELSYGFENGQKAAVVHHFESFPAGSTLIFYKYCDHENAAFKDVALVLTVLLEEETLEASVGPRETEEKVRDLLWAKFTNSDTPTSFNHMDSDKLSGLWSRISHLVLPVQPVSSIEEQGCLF
# [6] = optical density change of DRC41 E. coli – strain DRC41, OD650, 24 h, E. coli filamentation project, primary screen (AID 1093);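 further: MC1000 strain lacking acrAB efflux and sulA so SOS filamentation is blocked; test concentration not given here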; conditions: E. coli DRC41 growth, higher = more signal, called active from +8 up or from −8 down
# [7] = probe aLefty2 binding to arrayed compounds – biochemical, biotinylated probe, 635/667 nm fluorescence, primary screen (AID 1094); conditions: small-molecule microarray, higher = more signal;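 further: score merges spot fluorescence near 667 nm with spot signal-to-noise ratio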
# [8] = test system: Noggin (protein binding on small-molecule microarray); experiment: small molecules binding Noggin protein – biochemical, 635/667 nm fluorescence, primary screen (AID 1095); conditions: 635 nm fluorescence, higher = more signal;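 further: score merges 667 nm feature fluorescence with signal to noise over triplicate slides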
# [9] = target: Neurogenic locus notch homolog protein 3 (Homo sapiens) (UniProt Q9UM47); experiment: small molecules binding NOTCH3 protein – biochemical, 635/667 nm fluorescence, primary screen (AID 1096); conditions: small-molecule microarray, 635 nm fluorescence, higher = more signal
# Sequence of Neurogenic locus notch homolog protein 3 (Homo sapiens) (Q9UM47 whole entry, looked up): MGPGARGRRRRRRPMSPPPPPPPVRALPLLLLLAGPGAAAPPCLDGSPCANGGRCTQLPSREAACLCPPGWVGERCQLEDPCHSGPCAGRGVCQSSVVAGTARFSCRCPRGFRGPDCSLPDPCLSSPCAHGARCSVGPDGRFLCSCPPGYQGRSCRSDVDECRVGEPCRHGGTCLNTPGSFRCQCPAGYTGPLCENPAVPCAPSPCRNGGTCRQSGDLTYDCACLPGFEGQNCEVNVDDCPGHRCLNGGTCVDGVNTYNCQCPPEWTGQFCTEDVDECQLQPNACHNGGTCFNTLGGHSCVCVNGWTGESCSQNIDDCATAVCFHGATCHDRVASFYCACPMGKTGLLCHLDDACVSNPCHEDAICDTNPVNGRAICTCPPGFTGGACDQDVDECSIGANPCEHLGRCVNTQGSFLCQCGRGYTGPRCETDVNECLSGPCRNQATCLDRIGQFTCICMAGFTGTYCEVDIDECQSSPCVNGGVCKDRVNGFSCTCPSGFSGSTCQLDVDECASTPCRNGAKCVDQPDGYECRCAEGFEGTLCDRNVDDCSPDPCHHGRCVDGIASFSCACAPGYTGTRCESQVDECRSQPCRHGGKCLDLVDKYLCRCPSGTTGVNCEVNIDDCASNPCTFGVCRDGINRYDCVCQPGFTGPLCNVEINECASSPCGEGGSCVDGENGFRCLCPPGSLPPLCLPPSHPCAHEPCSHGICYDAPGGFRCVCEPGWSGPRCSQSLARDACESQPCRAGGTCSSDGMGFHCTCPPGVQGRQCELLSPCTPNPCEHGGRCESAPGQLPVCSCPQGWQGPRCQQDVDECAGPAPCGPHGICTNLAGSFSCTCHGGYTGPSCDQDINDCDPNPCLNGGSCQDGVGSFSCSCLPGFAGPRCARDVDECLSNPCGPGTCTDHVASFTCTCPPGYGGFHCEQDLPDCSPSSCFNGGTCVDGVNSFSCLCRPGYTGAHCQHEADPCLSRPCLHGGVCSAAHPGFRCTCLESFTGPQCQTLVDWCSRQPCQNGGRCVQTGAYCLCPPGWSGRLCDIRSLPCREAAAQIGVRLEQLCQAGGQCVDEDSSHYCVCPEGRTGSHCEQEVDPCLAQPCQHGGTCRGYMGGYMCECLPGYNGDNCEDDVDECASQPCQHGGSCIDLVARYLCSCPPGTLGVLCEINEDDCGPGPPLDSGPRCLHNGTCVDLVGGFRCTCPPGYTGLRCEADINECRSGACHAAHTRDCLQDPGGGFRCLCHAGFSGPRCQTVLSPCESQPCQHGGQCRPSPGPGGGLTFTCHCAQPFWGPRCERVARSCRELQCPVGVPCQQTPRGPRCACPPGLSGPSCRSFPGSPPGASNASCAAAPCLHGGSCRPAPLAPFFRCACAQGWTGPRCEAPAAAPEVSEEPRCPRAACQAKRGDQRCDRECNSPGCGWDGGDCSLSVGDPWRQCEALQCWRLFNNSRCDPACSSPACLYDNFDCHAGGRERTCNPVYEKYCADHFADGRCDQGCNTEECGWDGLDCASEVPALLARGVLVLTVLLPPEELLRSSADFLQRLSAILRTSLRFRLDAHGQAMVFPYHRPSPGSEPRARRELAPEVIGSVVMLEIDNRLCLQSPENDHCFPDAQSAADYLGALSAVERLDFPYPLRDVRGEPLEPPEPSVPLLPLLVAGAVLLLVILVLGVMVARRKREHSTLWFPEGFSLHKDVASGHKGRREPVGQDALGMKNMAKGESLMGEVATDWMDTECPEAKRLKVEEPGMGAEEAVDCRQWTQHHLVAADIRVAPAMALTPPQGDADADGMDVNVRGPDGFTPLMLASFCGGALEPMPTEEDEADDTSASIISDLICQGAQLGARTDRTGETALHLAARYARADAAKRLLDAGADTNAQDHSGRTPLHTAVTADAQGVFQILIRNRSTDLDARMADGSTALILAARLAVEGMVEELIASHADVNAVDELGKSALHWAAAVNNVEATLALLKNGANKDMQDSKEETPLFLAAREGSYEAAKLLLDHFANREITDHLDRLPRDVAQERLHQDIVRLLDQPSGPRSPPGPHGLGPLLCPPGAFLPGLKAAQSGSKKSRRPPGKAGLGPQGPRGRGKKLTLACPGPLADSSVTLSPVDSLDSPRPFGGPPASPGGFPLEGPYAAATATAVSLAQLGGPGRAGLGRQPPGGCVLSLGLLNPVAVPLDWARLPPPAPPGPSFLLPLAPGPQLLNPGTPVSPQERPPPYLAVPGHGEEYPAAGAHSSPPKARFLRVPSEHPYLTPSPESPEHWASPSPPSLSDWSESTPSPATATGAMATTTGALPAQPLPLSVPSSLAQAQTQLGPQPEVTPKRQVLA
# [10] = probe aEGFR binding to arrayed compounds – biochemical, biotinylated probe, 635/667 nm fluorescence, primary screen (AID 1097); conditions: small-molecule microarray, higher = more signal;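 further: probe is a biotinylated anti-EGFR antibody binding compounds printed on slides; score combines fluorescence near 667 nm and signal to noise of each spot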
smiles,measurement,setting,value
CO[C@H]1O[C@H](CO)[C@@H](OC(=O)Nc2ccc(C(F)(F)F)cc2)[C@H](OC(=O)Nc2ccc3c(c2)OCO3)[C@H]1OC(=O)Nc1ccc2c(c1)OCO2,composite z-score,[1],1.54
same,z-score,[2],0.724 (inactive)
same,z-score,[3],0.908 (inactive)
same,z-score,[4],14.9 (active)
same,composite z-score,[5],3.03
same,z-score,[6],-0.298 (inactive)
same,composite z-score,[7],0.0631
same,composite z-score,[8],0.293
same,composite z-score,[9],1.11
same,composite z-score,[10],0.104
C[C@]1(C(=O)O)c2ccccc2C(=O)N(Cc2ccccc2)[C@H]1c1ccc(CO)cc1,composite z-score,[1],-1.68
same,z-score,[2],1.09 (inactive)
same,z-score,[3],0.468 (inactive)
same,z-score,[4],1.37 (inactive)
same,composite z-score,[5],-0.884
same,z-score,[6],0.651 (inactive)
same,composite z-score,[7],0.119
same,composite z-score,[8],-1.51
same,composite z-score,[9],-1.9
same,composite z-score,[10],-0.288
COc1cc2c(cc1OC)CN(C(=O)[C@H]1[C@@H]3C(=O)O[C@@H](c4ccccc4)[C@@H](c4ccccc4)N3[C@@H](c3ccc(OCCO)cc3)[C@]13C(=O)Nc1ccc(C#CC4(O)CCCCCC4)cc13)CC2,composite z-score,[1],1.56
same,z-score,[2],3.2 (inactive)
same,z-score,[3],1.28 (inactive)
same,z-score,[4],4.84 (inactive)
same,composite z-score,[5],2.37
same,z-score,[6],2.32 (inactive)
same,composite z-score,[7],1.02
same,composite z-score,[8],1.47
same,composite z-score,[9],1.09
same,composite z-score,[10],0.678
C=C(CCCC)/C(=C/C[C@@H](OC(=O)c1ccncc1)c1cccc(OCCO)c1)c1cnc2ccccc2c1,composite z-score,[1],1.57
same,z-score,[2],-2.12 (inactive)
same,z-score,[3],-1.98 (inactive)
same,z-score,[4],1.53 (inactive)
same,composite z-score,[5],1.52
same,z-score,[6],0.657 (inactive)
same,composite z-score,[7],0.0113
same,composite z-score,[8],1.55
same,composite z-score,[9],1.06
same,composite z-score,[10],0.0617
C=C(CCCC)C(=O)CC[C@@H](OC(=O)c1ccccc1-c1ccccc1C(=O)O)c1cccc(OCCO)c1,composite z-score,[1],1.53
same,z-score,[2],0.299 (inactive)
same,z-score,[3],-0.694 (inactive)
same,z-score,[4],-0.541 (inactive)
same,composite z-score,[5],0.13
same,z-score,[6],0.169 (inactive)
same,composite z-score,[7],-0.31
same,composite z-score,[8],1.06
same,composite z-score,[9],0.675
same,composite z-score,[10],-0.287
O=C1O[C@@H](c2ccccc2)[C@@H](c2ccccc2)N2[C@@H](c3ccc(O)cc3)[C@]3(C(=O)Nc4ccc(C#CCCO)cc43)[C@@H](C(=O)Nc3nc4ccccc4s3)[C@H]12,composite z-score,[1],1.55
same,z-score,[2],0.782 (inactive)
same,z-score,[3],0.403 (inactive)
same,z-score,[4],1.93 (inactive)
same,composite z-score,[5],2.81
same,z-score,[6],0.887 (inactive)
same,composite z-score,[7],-0.119
same,composite z-score,[8],1.35
same,composite z-score,[9],0.851
same,composite z-score,[10],-0.0036
NC(N)=NCc1cn(CCc2c[nH]c3ccccc23)nn1,composite z-score,[1],0.974
same,z-score,[2],-0.289 (inactive)
same,z-score,[3],-0.002 (inactive)
same,z-score,[4],-1.38 (inactive)
same,composite z-score,[5],1.01
same,z-score,[6],-0.979 (inactive)
same,composite z-score,[7],-0.166
same,composite z-score,[8],1.36
same,composite z-score,[9],0.646
same,composite z-score,[10],0.128
